Reference: the supplement of paper PMC8728848
The full list was thinned out, with the strongest signals kept by preference.

How the values were obtained:
Assay in all cases: glycan array binding signal (z-score within array); higher = stronger binding
Settings in all cases: glycan notation: IUPAC condensed, linker removed
[1] = molecular target: Fuc(a1-2)Gal(b1-3)GalNAc(b1-3)Gal
Outline: (§1)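 Negative Z-scores can be read as non-binding. The Z-score is calculated within each array and then averaged across arrays of one protein sequence at different concentrations or buffers and across linkers. Arrays, 3228 in all, were curated from the Consortium for Functional Glycomics database and kept only where the protein sequence was available.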

[2] = molecular target: Fuc(a1-2)Gal(b1-3)GalNAc(b1-3)Gal(a1-4)Gal(b1-4)Glc
Outline: as §1

[3] = molecular target: Fuc(a1-2)Gal(b1-3)GlcNAc6S
Outline: as §1

[4] = molecular target: Fuc(a1-2)Gal(b1-4)GlcNAc(b1-3)Gal(b1-4)GlcNAc
Outline: as §1

[5] = molecular target: Fuc(a1-2)Gal(b1-4)GlcNAc(b1-3)GalNAc
Outline: as §1

[6] = molecular target: Fuc(a1-2)Gal(b1-4)[Fuc(a1-3)]GlcNAc(b1-3)Gal(b1-4)[Fuc(a1-3)]GlcNAc(b1-3)Gal(b1-4)[Fuc(a1-3)]GlcNAc
Outline: as §1

[7] = molecular target: Fuc(a1-2)Gal6S(b1-4)Glc6S
Outline: as §1

[8] = molecular target: Fuc(a1-2)[Gal(a1-3)]Gal(b1-3)GlcNAc
Outline: as §1

[9] = molecular target: Fuc(a1-2)[Gal(a1-4)]Gal(b1-4)GlcNAc
Outline: as §1

[10] = molecular target: Fuc(a1-2)[GalNAc(a1-3)]Gal(b1-4)GlcNAc(b1-3)Gal(b1-4)GlcNAc(b1-3)Gal(b1-4)GlcNAc
Outline: as §1

[11] = molecular target: Fuc(a1-2)[GalNAc(a1-3)]Gal(b1-4)GlcNAc(b1-3)[Fuc(a1-2)[GalNAc(a1-3)]Gal(b1-4)GlcNAc(b1-6)]GalNAc
Outline: as §1

[12] = molecular target: Fuc(a1-3)[Gal(b1-4)]Glc6S
Outline: as §1

[13] = molecular target: Fuc(a1-3)[Gal(b1-4)]GlcNAc(b1-3)GalNAc
Outline: as §1

[14] = molecular target: Fuc(a1-3)[Gal(b1-4)]GlcNAc(b1-6)GalNAc
Outline: as §1

[15] = molecular target: Fuc(a1-3)[GalNAc(b1-4)]GlcNAc
Outline: as §1

Gal(a1-4)GlcNAc = molecular target: Gal(a1-4)GlcNAc
Outline: as §1

Gal(b1-2)Gal = molecular target: Gal(b1-2)Gal
Outline: as §1

Gal(b1-3)Gal(b1-4)GlcNAc = molecular target: Gal(b1-3)Gal(b1-4)GlcNAc
Outline: as §1

[16] = molecular target: Gal(b1-3)GalNAc(a1-3)[Fuc(a1-2)]Gal(b1-4)Glc
Outline: as §1

[17] = molecular target: Gal(b1-3)GlcNAc(b1-3)GalNAc
Outline: as §1

Gal(b1-3)GlcNAc6S = molecular target: Gal(b1-3)GlcNAc6S
Outline: as §1

[18] = molecular target: Gal(b1-3)[GlcNAc(b1-6)]GalNAc
Outline: as §1

Gal(b1-4)Glc6S = molecular target: Gal(b1-4)Glc6S
Outline: as §1

[19] = molecular target: Gal(b1-4)GlcNAc(b1-2)Man(a1-3)[GlcNAc(b1-4)][Gal(b1-4)GlcNAc(b1-2)Man(a1-6)]Man(b1-4)GlcNAc(b1-4)GlcNAc
Outline: as §1

[20] = molecular target: Gal(b1-4)GlcNAc(b1-2)[Gal(b1-4)GlcNAc(b1-4)]Man(a1-3)[Gal(b1-4)GlcNAc(b1-2)Man(a1-6)]Man(b1-4)GlcNAc(b1-4)GlcNAc
Outline: as §1

[21] = molecular target: Gal(b1-4)GlcNAc(b1-3)Gal(b1-3)GlcNAc
Outline: as §1

[22] = molecular target: Gal(b1-4)GlcNAc(b1-3)Gal(b1-4)GlcNAc(b1-2)Man(a1-3)[Gal(b1-4)GlcNAc(b1-3)Gal(b1-4)GlcNAc(b1-2)Man(a1-6)]Man(b1-4)GlcNAc(b1-4)[Fuc(a1-6)]GlcNAc
Outline: as §1

[23] = molecular target: Gal(b1-4)GlcNAc(b1-3)Gal(b1-4)GlcNAc(b1-3)Gal(b1-4)GlcNAc(b1-3)Gal(b1-4)GlcNAc(b1-3)Gal(b1-4)GlcNAc(b1-2)Man(a1-3)[Gal(b1-4)GlcNAc(b1-3)Gal(b1-4)GlcNAc(b1-3)Gal(b1-4)GlcNAc(b1-3)Gal(b1-4)GlcNAc(b1-3)Gal(b1-4)GlcNAc(b1-2)Man(a1-6)]Man(b1-4)GlcNAc(b1-4)GlcNAc
Outline: as §1

[24] = molecular target: Gal(b1-4)GlcNAc(b1-3)Gal(b1-4)GlcNAc(b1-6)[Gal(b1-3)]GalNAc
Outline: as §1

[25] = molecular target: Gal(b1-4)GlcNAc(b1-3)[Gal(b1-4)GlcNAc(b1-6)]Gal(b1-4)GlcNAc
Outline: as §1

Gal6S(b1-3)GlcNAc6S = molecular target: Gal6S(b1-3)GlcNAc6S
Outline: as §1

GalNAc4S6S(b1-4)GlcNAc = molecular target: GalNAc4S6S(b1-4)GlcNAc
Outline: as §1

Glc(a1-4)Glc = molecular target: Glc(a1-4)Glc
Outline: as §1

[26] = molecular target: GlcA3S(b1-3)Gal(b1-4)GlcNAc(b1-3)Gal(b1-4)Glc
Outline: as §1

[27] = molecular target: GlcNAc(a1-4)Gal(b1-3)GlcNAc
Outline: as §1

[28] = molecular target: GlcNAc(b1-2)Man(a1-3)[GlcNAc(b1-2)Man(a1-6)]Man(b1-4)GlcNAc(b1-4)GlcNAc
Outline: as §1

Man(a1-3)[Man(a1-6)]Man = molecular target: Man(a1-3)[Man(a1-6)]Man
Outline: as §1

Man(a1-6)Man = molecular target: Man(a1-6)Man
Outline: as §1

[29] = molecular target: Neu5Ac(a2-3)Gal(b1-3)GalNAc6S
Outline: as §1

[30] = molecular target: Neu5Ac(a2-3)Gal(b1-4)GlcNAc(b1-2)[Neu5Ac(a2-3)Gal(b1-4)GlcNAc(b1-4)]Man(a1-3)[GlcNAc(b1-4)][Neu5Ac(a2-3)Gal(b1-4)GlcNAc(b1-2)[Neu5Ac(a2-3)Gal(b1-4)GlcNAc(b1-6)]Man(a1-6)]Man(b1-4)GlcNAc(b1-4)GlcNAc
Outline: as §1

[31] = molecular target: Neu5Ac(a2-3)Gal(b1-4)GlcNAc(b1-3)Gal(b1-4)GlcNAc(b1-2)Man(a1-3)[Neu5Ac(a2-3)Gal(b1-4)GlcNAc(b1-3)Gal(b1-4)GlcNAc(b1-2)Man(a1-6)]Man(b1-4)GlcNAc(b1-4)GlcNAc
Outline: as §1

[32] = molecular target: Neu5Ac(a2-3)Gal(b1-4)GlcNAc(b1-3)Gal(b1-4)GlcNAc(b1-3)GalNAc
Outline: as §1

[33] = molecular target: Neu5Ac(a2-3)Gal(b1-4)[Fuc(a1-3)]GlcNAc(b1-3)GalNAc
Outline: as §1

[34] = molecular target: Neu5Ac(a2-3)Gal6S(b1-4)[Fuc(a1-3)]GlcNAc
Outline: as §1

[35] = molecular target: Neu5Ac(a2-3)[GalNAc(b1-4)]Gal(b1-4)Glc
Outline: as §1

[36] = molecular target: Neu5Ac(a2-6)Gal(b1-3)GlcNAc(b1-3)[Gal(b1-4)GlcNAc(b1-6)]Gal(b1-4)Glc
Outline: as §1

[37] = molecular target: Neu5Ac(a2-6)Gal(b1-4)GlcNAc(b1-3)Gal(b1-4)GlcNAc(b1-3)GalNAc
Outline: as §1

[38] = molecular target: Neu5Ac(a2-6)Gal(b1-4)GlcNAc6S
Outline: as §1

[39] = molecular target: Neu5Ac(a2-8)Neu5Ac(a2-3)[Gal(b1-3)GalNAc(b1-4)]Gal(b1-4)Glc
Outline: as §1

[40] = molecular target: Neu5Gc(b2-6)Gal(b1-4)GlcNAc
Outline: as §1

B1: TAL6-4LysM (Trichoderma atroviride) (protein)
chain: AADSIPSISPTGIITPTPTQSGMVSNCNKFYDVHSNDGCSAIASSQHVDLSSLYKWNPAIKTDCSGLQASVYVCIGILTTSMSTTSKLPTTTSKPSTTSKPPTGITTPTPTQSGMVKNCNKFYDVHSGDGCSAIASSQKVNLSSFYLWNPAVKTDCSGLQASVFVCIGTLTTSMSTTTSKLPTTTSKPSTTSKPPTGIITPTPTQNGMVKNCNKFYDVHSGDGCSAIASSQKVNLSSFYLWNPAVKTDCSGLQASVFVCVGTATTTTAAGITTPTPTQSGMVSGCNKFYDVHAGDGCSAIASSQKIALSSLYKWNPAVKTDCSGLQASVYICIGVGNAAAARVTGALEQKLISEEDLNSAVDHHHHHH
- glycan array binding signal (z-score) [1]: -0.335
- glycan array binding signal (z-score) [2]: -1.13
- glycan array binding signal (z-score) [3]: 1.83
- glycan array binding signal (z-score) [4]: 0.858
- glycan array binding signal (z-score) [5]: -0.49
- glycan array binding signal (z-score) [6]: 0.899
- glycan array binding signal (z-score) [7]: -0.234
- glycan array binding signal (z-score) [8]: -0.6
- glycan array binding signal (z-score) [9]: 2.32
- glycan array binding signal (z-score) [10]: -0.51
- glycan array binding signal (z-score) [11]: -0.157
- glycan array binding signal (z-score) [12]: 0.195
- glycan array binding signal (z-score) [13]: -0.606
- glycan array binding signal (z-score) [14]: -0.062
- glycan array binding signal (z-score) [15]: 3.19
- glycan array binding signal (z-score) (Gal(a1-4)GlcNAc): 2.59
- glycan array binding signal (z-score) (Gal(b1-2)Gal): 0.734
- glycan array binding signal (z-score) (Gal(b1-3)Gal(b1-4)GlcNAc): 2.92
- glycan array binding signal (z-score) [16]: -0.473
- glycan array binding signal (z-score) [17]: 0.663
- glycan array binding signal (z-score) (Gal(b1-3)GlcNAc6S): 3.15
- glycan array binding signal (z-score) [18]: 2.39
- glycan array binding signal (z-score) (Gal(b1-4)Glc6S): -0.334
- glycan array binding signal (z-score) [19]: -0.532
- glycan array binding signal (z-score) [20]: 3.53
- glycan array binding signal (z-score) [21]: -0.823
- glycan array binding signal (z-score) [22]: -0.014
- glycan array binding signal (z-score) [23]: -0.74
- glycan array binding signal (z-score) [24]: 1.17
- glycan array binding signal (z-score) [25]: 0.074
- glycan array binding signal (z-score) (Gal6S(b1-3)GlcNAc6S): 0.018
- glycan array binding signal (z-score) (GalNAc4S6S(b1-4)GlcNAc): 1.16
- glycan array binding signal (z-score) (Glc(a1-4)Glc): -0.584
- glycan array binding signal (z-score) [26]: 1.02
- glycan array binding signal (z-score) [27]: -0.119
- glycan array binding signal (z-score) [28]: 2.79
- glycan array binding signal (z-score) (Man(a1-3)[Man(a1-6)]Man): 3.24
- glycan array binding signal (z-score) (Man(a1-6)Man): -1.37
- glycan array binding signal (z-score) [29]: 0.743
- glycan array binding signal (z-score) [30]: -1.17
- glycan array binding signal (z-score) [31]: 2.52
- glycan array binding signal (z-score) [32]: -0.304
- glycan array binding signal (z-score) [33]: -0.18
- glycan array binding signal (z-score) [34]: -1.06
- glycan array binding signal (z-score) [35]: -1.03
- glycan array binding signal (z-score) [36]: 0.176
- glycan array binding signal (z-score) [37]: 3.9
- glycan array binding signal (z-score) [38]: 1.36
- glycan array binding signal (z-score) [39]: -0.586
- glycan array binding signal (z-score) [40]: -0.286
